The entries come from a sample that favours hits as a whole.
Cycloheximide cs – counter-screen for Shiga toxin inhibitors: cycloheximide protein synthesis inhibition; cell reporter, cycloheximide protein synthesis inhibition counterscreen; max response, %; actives 12% (n = 300,000); AID 2314; in the data active = max response mostly above about 13%, no sharp cut-off; inactive = mostly below about 14%; also: read at 38.3 µM for the half of the compounds with a filed dose; 0% is about no effect
Tb PYK inh – blocks Trypanosoma brucei pyruvate kinase | Q57TT1 | TbPYK enzyme, Kinase-Glo Plus ATP luminescence, 45 min | Potency, µM (doses to about 76.8 µM), inactives show top-dose activity, negative = inhibition, most hits filed as inhibitors | actives 0.12% (n = 410,000) | AID 624173; also: potency is read from the fitted curve at half-maximal effect; % is scaled to controls: 0 for no effect and ±100 for the full control effect; nearly all actives have a fitted effect of over 50% in size
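TbPYK + substrate in 50 mM TEA pH 7.2, 100 mM KCl, 10 mM MgCl2, 0.05% BSA, 0.01% Tween-20; cpd pinned; ADP 130 uM final; 45 min RT; Kinase-Glo Plus 10 min; luminescence endpoint.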
LmPK inhibitor – blocks Leishmania mexicana pyruvate kinase activity; AID 1721; Q27686; Potency, µM (highest dose often 57.5 µM), for the others: top-dose activity change, negative = inhibition, usual class: inhibitors; purified LmPK, Kinase-Glo ATP luminescence, 1 h; actives 0.37% (n = 290,000); also: potency is read from the fitted curve at half-maximal effect; % is scaled to controls: 0 for no effect and ±100 for the full control effect
Target sequence (Q27686 whole entry, looked up): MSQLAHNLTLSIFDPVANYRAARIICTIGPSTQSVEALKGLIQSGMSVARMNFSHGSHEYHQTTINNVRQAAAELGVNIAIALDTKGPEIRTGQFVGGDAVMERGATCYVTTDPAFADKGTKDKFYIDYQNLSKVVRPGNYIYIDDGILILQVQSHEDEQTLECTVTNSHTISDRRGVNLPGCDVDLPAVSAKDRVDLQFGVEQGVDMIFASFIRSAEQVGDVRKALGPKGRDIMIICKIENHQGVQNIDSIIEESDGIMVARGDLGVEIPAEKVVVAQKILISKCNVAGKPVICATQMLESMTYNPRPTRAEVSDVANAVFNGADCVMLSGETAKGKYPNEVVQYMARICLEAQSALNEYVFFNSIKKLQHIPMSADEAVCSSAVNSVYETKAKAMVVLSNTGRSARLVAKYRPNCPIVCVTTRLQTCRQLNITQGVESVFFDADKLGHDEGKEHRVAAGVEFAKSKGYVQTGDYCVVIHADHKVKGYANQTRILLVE
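qHTS format; LmPK 0.1 nM; substrates PEP 0.5 mM and ADP 0.1 mM. One-hour room-temperature incubation, then coupled luciferase luminescence; 0.5 nM enzyme wells mark activation.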
Shiga inhibitor – Shiga toxin inhibition; Vero cells, Shiga toxin protein synthesis inhibition reporter; AID 2315; actives 9.2% (n = 290,000); inhibition, % at 38.7 µM; in the data active = inhibition mostly above about 28%, no sharp cut-off; inactive = mostly below about 43%; also: 0% is about no effect
RE007 growth inh – less growth of the S. pombe RE007 Vpr strain; S. pombe RE007 Vpr strain, BacTiter-Glo ATP luminescence, 24 h; Potency, µM (highest dose often 92.2 µM), without a hit: at the top dose activity change, negative = less growth, usual class: inhibitors; actives 0.21% (n = 360,000); AID 651644; active = well fitted falling curve with a large enough effect; inconclusive = small, poorly fitted or top-dose-only effect; inactive = no such curve, though single readings can be large or run the other way; also: potency is read from the fitted curve at half-maximal effect; % is scaled to controls: 0 for no effect and ±100 for the full control effect; nearly all actives have a fitted effect of over 50% in size
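Fission yeast strain RE007, carrying one chromosomally integrated HIV-1 vpr copy, was seeded at OD 0.01 in PMG+AL medium with 23 nL pinned compound. After 24 h at 30 °C and 99% humidity, viability was read by BacTiter-Glo luminescence.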
Giardia FBPA inh – blocks Giardia fructose-bisphosphate aldolase activity | A8B2U2 | purified Giardia FBPA | Potency, µM (series often up to 59.6 µM), for the others: at the top dose activity, negative = inhibition, actives largely listed as inhibitors | actives 0.71% (n = 290,000); also: potency is read from the fitted curve at half-maximal effect; % is scaled to controls: 0 for no effect and ±100 for the full control effect; nearly all actives have a fitted effect of over 55% in size
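Giardia FBPA (40 nM reagent) was preincubated 10 min at RT with compound (up to 57.5 uM final), then substrate plus GAPDH/TPI/NAD/arsenate coupling system with diaphorase/resazurin was added; resorufin fluorescence (525/598 nm) was read after 20 min.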
The depositor's hits bear a star; u = inconclusive; x = no result shown; + = active, no number; [ ] = dose if it differs, or a comment. Unless noted, calls follow the shape of the dose curve; as a rule, active = well fitted curve in the direction sought with a large enough effect; inconclusive = small, poorly fitted or top-dose-only effect, or another doubt; inactive = no such curve, though single readings can be large; an effect the other way counts as inactive or inconclusive.

SMILES | Cycloheximide cs | Tb PYK inh | LmPK inhibitor | Shiga inhibitor | RE007 growth inh | Giardia FBPA inh
Cc1ccc(Cl)cc1N1CCN(C(=O)Cn2cnc3nc4c(cc3c2=O)CCCC4)CC1 | x | 4% | x | x | x | x
Nc1ccc2oc(=O)c(-c3ccccc3)cc2c1 | 36* | -6% | 1% | 56* | -16% | 2%
COC(=O)C1=C(C)N(Cc2ccccc2)C2=C(C(C)=O)C(c3ccccc3)[C@@](O)(C(=O)OC)C(=O)N2C1c1ccccc1 (some centres undefined) | x | x | x | x | x | -1%[12.9 µM]
CCN1CCN(C(=O)c2ccc3c(=O)n(CCc4ccccc4)c(=O)[nH]c3c2)CC1 | 20* | 4% | 2% | 59* | -2% | 3%
Cc1ccc(CSc2n[nH]c(N)n2)cc1 | 22* | -2% | 7% | -5 | -5% | 0%
O=C(Nc1nnc(Cc2ccccc2)s1)c1ccccc1 | 17* | 9% | 1% | 39* | -27% | -14%
CCCc1cc(C(=O)Nc2ccccc2C(=O)OC)no1 | -3 | -8% | -6% | 12 | -9% | -1%
C/C(CCN1CCc2nc(-c3ccccc3)c(-c3ccccc3)cc2C1)=N\O[C@@H](C)CN1CCCc2nc(C)c(C)cc21 | x | x | x | x | x | -1%[12.9 µM]
COc1cc2nc(Nc3ccc(F)cc3)nc(N)c2cc1OC | 17* | -1% | -2% | 9 | 9% | -6%
O=C(/C=C/c1ccc(S(=O)(=O)NCc2ccco2)cc1)NCc1ccccc1Cl | 31* | -7% | 3% | 20* | 1% | 0%
CCOC(=O)c1ccc(NC(=O)Nc2ccc(Cl)cn2)cc1 | -3 | -14% | -2% | 18 | -2% | 22%
Cc1cccc2c1-c1sc(C(=O)Nc3ccccc3C(N)=O)cc1CO2 | x | -3% | x | x | x | x
COc1ccc(CCNC(=O)CCn2c(=O)c3ccccc3n(CC(=O)Nc3cccc(C)c3)c2=O)cc1OC | x | 6% | x | x | x | x
COc1ccccc1N1CCN(C(=O)CCSCc2ccccc2F)CC1 | 20 | 0% | -4% | 49* | 2% | -8%
O=C(O)c1ccccc1OCCOc1ccccc1 | 8 | -2% | -1% | 12 | 4% | 14%
Cc1nn(Cc2ccc(F)cc2)c(Cl)c1/C=N/NC(=O)c1ccccc1 | 18* | 1% | 2% | 39 | -3% | 0%
CC(=O)/C(N=Nc1ccc2c(c1)OCCO2)=C(\C)O | 82* | -14% | -1% | 136* | 1% | -2%
CCOc1cc(Br)cc(C2NC(=O)c3c(sc4c3CCN(C)C4)N2)c1O (centres undefined) | x | -9% | x | x | x | x
CCOc1ccc(NC(=O)C(c2ccccn2)N(C(=O)CCl)c2ccc(F)cc2)cc1 (centres undefined) | 32* | -9% | 2% | + | -8% | u
Cc1ccc(C)c(Nc2nn3c(=O)c4ccc(C(=O)NCc5ccccc5)cc4nc3s2)c1 | x | 1% | x | x | x | x
O=C(N/N=C/c1ccc(-c2ccccc2)o1)c1ccccc1O | 16 | -2% | -1% | 40* | 5% | 7%
N=C1C(c2nc3ccccc3c(=O)[nH]2)=C(O)CN1CCO | 11 | -6% | -4% | -17 | -6% | -2%
O=C(c1cccc(F)c1)N1CCC[C@@]2(CCN(Cc3nccs3)C2)C1 | x | 0% | x | x | x | 0%
Cc1cc(C)cc(NC(=O)c2cc(=O)c3ccccc3o2)c1 | 9 | -4% | 1%[11.5 µM] | 5 | 4% | 4%
CC1CCN(c2ccc(-c3cccc(NS(=O)(=O)c4ccc(F)cc4F)c3)nn2)CC1 | x | 0% | x | x | x | x
SMILES | Cycloheximide cs | Tb PYK inh | LmPK inhibitor | Shiga inhibitor | RE007 growth inh | Giardia FBPA inh
O=C(c1ccco1)N1CCN(Cc2ccc(Cl)cc2)CC1 | -2 | 37% | -3% | -2 | 4% | u
COc1ccc(/C=C2/SC(=O)NC2=O)cc1 | 39* | 4% | u | 52* | -15% | 5%
CCCCCC(O)CCCC(=O)O (centres undefined) | x | 7% | x | x | -5%[18.4 µM] | -3%
Cc1c(C)n(CCN(C)C)c2ncnc(NCc3ccccc3)c12 | -3 | 5% | -1% | 3 | 4% | -2%
COc1ccccc1Nc1ccc(Nc2ccccc2OC)nn1 | 29* | -4% | 3% | 175* | 1% | 1%
Cn1nnnc1SCc1ccc(C(=O)Nc2ccccc2F)cc1 | 32* | -9% | -5% | 45* | 7% | 1%
O=c1oc2ccccc2cc1-c1nc(-c2cccs2)no1 | x | -13% | x | x | x | x
CCC(C)/C(C)=N/NC(=O)c1ccccc1OCCOc1ccccc1 (centres undefined) | 0 | -4% | 3% | 18 | 7% | -12%
COc1cc(OC)cc(C(=O)Nc2cccc(C(C)=O)c2)c1 | 25* | -2% | u | 48* | 12% | 23%
CCC(C)NC(=O)c1cc(CC(C)C)on1 (centres undefined) | 49* | 0% | -7% | 59* | -6% | -1%
O=C(c1ccc(-c2ccccc2)cc1)N1CCC(C(=O)N2CCCC2)CC1 | 5 | -3% | -3% | -15 | 1% | 0%
COc1cc(/C=C(/C#N)c2nc3ccccc3[nH]2)ccc1OCc1ccc(C(=O)O)o1 | 10 | 2% | 14% | 50 | 0% | x
O=C(OCC(=O)c1ccc[nH]1)c1ccccc1 | 47* | -2% | -2%[11.5 µM] | 118* | 11% | -2%
O=[N+]([O-])c1ccccc1/C=C/c1ccc2ccccc2n1 | 40* | 2% | -9% | 48* | -26% | 6%
COC(=O)c1cccnc1NC(=S)NC1CCCCC1 | -1 | -3% | 0% | -13 | 1% | 3%
CC(C)c1ccc(-n2nc3ccc(N)cc3n2)cc1 | 68* | -1% | -22% | 77* | -14% | -15%
COC(=O)C1=C(C)NC(C)=C(C(=O)OCCCN2CCC(c3ccccc3)(c3ccccc3)CC2)C1c1cccc([N+](=O)[O-])c1 (centres undefined) | x | 0% | x | x | x | x
CC(C)OC(=O)CC12CN(C)CC(CC(=O)OC(C)C)(CN(C)C1)C2=O | 35* | 4% | -1% | 40 | -4% | 2%
O=C(Cc1ccccc1)Nc1cccc(-c2nc3ncccc3o2)c1 | 5 | -7% | -1% | 22 | 9% | 2%
CC1CCc2c(sc(NC(=O)C3c4ccccc4Oc4ccccc43)c2C(N)=O)C1 (centres undefined) | -2 | -12% | 1% | -7 | 10% | 0%
COc1ccc(CNC(=O)c2ccc(-c3ccccc3)cc2)cc1 | 45* | -2% | 5% | 79* | 2% | 5%
COc1ccc(C(=O)/C=C/c2cn(CC(O)CN3CCc4ccccc43)c3ccccc23)cc1OC (centres undefined) | x | -6% | x | x | x | x
Cc1cc(CN(C)C(=O)c2ccc3nc(Cc4ccccc4F)oc3c2)on1 | 46* | 1% | -6% | 75* | 9% | x
Cc1ccc(C(O)C2=CCCC2=O)cc1 (centres undefined) | x | x | x | x | x | 1%
Cc1csc(-c2coc3cc(O)cc(C)c3c2=O)n1 | 30* | -10% | u | 108* | -28% | -10%

Screening results: PubChem, National Center for Advancing Translational Sciences (NCATS)
